Source: PubChem BioAssay (EPA / NIEHS)
Several values for one entry are separate records, joined by “and”; a condition that tells them apart may be missing. Equal values may be shown once. Activity calls are given as the source filed them. The calls were made as follows: active = hit-call score of the fitted dose curve at least 0.9, where 1 is the maximum; inactive = score below 0.9.

Key:
[1] = read-out: Interleukin-1 alpha (IL1a), IL1A (gene 3552); assay: BSK_KF3CT_IL1a: BioMAP Diversity Plus: KF3CT Assay for Interleukin-1 alpha (IL1a) Biomarker Activity (AID 2283070); conditions: primary human keratinocytes with fibroblasts; actives raise or lower the signal
In short: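 Chemicals were dosed onto co-cultured human keratinocytes and foreskin fibroblasts, IL-1a was quantified by ELISA at 24 h, and activity was fitted in both directions relative to DMSO controls.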

[2] = read-out: TIMP metallopeptidase inhibitor 2 (TIMP2), TIMP2 (gene 7077); assay: BSK_KF3CT_TIMP2: BioMAP Diversity Plus: KF3CT Assay for TIMP metallopeptidase inhibitor 2 (TIMP2) Biomarker Activity (AID 2283071); conditions: primary human keratinocytes with fibroblasts; actives raise or lower the signal
In short: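 Human primary keratinocyte/foreskin fibroblast co-culture dosed with chemical and sampled at 24 h. TIMP-2 levels quantified by ELISA; bidirectional fitting against DMSO negative control as baseline.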

[3] = read-out: C-C motif chemokine 2 (Homo sapiens) (UniProt P13500); assay: BSK_KF3CT_MCP1: BioMAP Diversity Plus: KF3CT Assay for Monocyte Chemoattractant Protein 1 (MCP1/CCL2) Biomarker Activity (AID 2283073); conditions: primary human keratinocytes with fibroblasts; actives raise or lower the signal
In short: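 KF3CT skin co-culture (keratinocytes/foreskin fibroblasts), 24 h post-dose; MCP-1 by ELISA; gain/loss of signal fit bidirectionally vs DMSO baseline.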

[4] = read-out: Matrix Metallopeptidase 9 (MMP9), MMP9 (gene 4318); assay: BSK_KF3CT_MMP9: BioMAP Diversity Plus: KF3CT Assay for Matrix Metallopeptidase 9 (MMP9) Biomarker Activity (AID 2283074); conditions: primary human keratinocytes with fibroblasts; actives raise or lower the signal;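 as to AC50: MMP9 protein level quantified by ELISA in the co-culture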
In short: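 Human keratinocyte/foreskin fibroblast co-culture; compound added; 24 h; MMP-9 by ELISA; bidirectional fit vs DMSO baseline.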

[5] = read-out: urokinase plasminogen activator (uPA), PLAU (gene 5328); assay: BSK_KF3CT_uPA: BioMAP Diversity Plus: KF3CT Assay for urokinase plasminogen activator (uPA) Biomarker Activity (AID 2283075); conditions: primary human keratinocytes with fibroblasts; actives raise or lower the signal
In short: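 ELISA readout of uPA, analyzed for signal gain or loss relative to DMSO, from a human primary keratinocyte–foreskin fibroblast co-culture measured 24 h after chemical treatment.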

[6] = read-out: CD40, CD40 (gene 958); assay: BSK_LPS_CD40: BioMAP Diversity Plus: LPS Assay for CD40 Biomarker Activity (AID 2283076); conditions: primary human HUVEC with PBMC; actives raise or lower the signal
In short: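 ELISA readout of CD40 in HUVEC/PBMC co-culture (BSK_LPS system), 24 h post-dosing; bidirectional curve fit, DMSO baseline; parallel SRB total-protein staining for cytotoxicity.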

[7] = read-out: E-selectin (Homo sapiens) (UniProt P16581); assay: BSK_LPS_Eselectin: BioMAP Diversity Plus: LPS Assay for Eselectin Biomarker Activity (AID 2283077); conditions: primary human HUVEC with PBMC; actives raise or lower the signal
In short: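 ELISA readout of E-selectin, 24 h post-dose, HUVEC + PBMC co-culture (LPS system). Gain or loss of signal vs DMSO baseline, bidirectional fit.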

[8] = BSK_LPS_SRB: Viability Assessment in the BioMAP Diversity Plus: LPS Assay (AID 2283079); conditions: primary human HUVEC with PBMC;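 also: total protein by sulforhodamine B absorbance as a cytotoxicity measure; measured one day after compound addition; fitted in both directions against DMSO so loss or gain of signal counts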
In short: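 HUVEC + PBMC co-culture, LPS-stimulated; compound 24 h. 10% TCA fix, 0.1% SRB stain, A560. Bidirectional fit vs DMSO.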

[9] = read-out: Interleukin-1 alpha (IL1a), IL1A (gene 3552); assay: BSK_LPS_IL1a: BioMAP Diversity Plus: LPS Assay for Interleukin-1 alpha (IL1a) Biomarker Activity (AID 2283080); conditions: primary human HUVEC with PBMC; actives raise or lower the signal
In short: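 HUVEC/PBMC co-culture, LPS system; 24 h after dosing; IL-1a by ELISA; gain or loss of signal fitted bidirectionally vs DMSO baseline.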

[10] = read-out: Interleukin-8 (IL8), CXCL8 (gene 3576); assay: BSK_LPS_IL8: BioMAP Diversity Plus: LPS Assay for Interleukin-8 (IL8) Biomarker Activity (AID 2283078); conditions: primary human HUVEC with PBMC; actives raise or lower the signal
In short: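 HUVEC + PBMC co-culture, LPS-activated; test chemicals dosed, IL-8 read by ELISA at 24 h. Bidirectional curve fit vs DMSO baseline (gain or loss of signal).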

Measured: AC50

Chain of E-selectin (Homo sapiens) (P16581 whole entry, looked up): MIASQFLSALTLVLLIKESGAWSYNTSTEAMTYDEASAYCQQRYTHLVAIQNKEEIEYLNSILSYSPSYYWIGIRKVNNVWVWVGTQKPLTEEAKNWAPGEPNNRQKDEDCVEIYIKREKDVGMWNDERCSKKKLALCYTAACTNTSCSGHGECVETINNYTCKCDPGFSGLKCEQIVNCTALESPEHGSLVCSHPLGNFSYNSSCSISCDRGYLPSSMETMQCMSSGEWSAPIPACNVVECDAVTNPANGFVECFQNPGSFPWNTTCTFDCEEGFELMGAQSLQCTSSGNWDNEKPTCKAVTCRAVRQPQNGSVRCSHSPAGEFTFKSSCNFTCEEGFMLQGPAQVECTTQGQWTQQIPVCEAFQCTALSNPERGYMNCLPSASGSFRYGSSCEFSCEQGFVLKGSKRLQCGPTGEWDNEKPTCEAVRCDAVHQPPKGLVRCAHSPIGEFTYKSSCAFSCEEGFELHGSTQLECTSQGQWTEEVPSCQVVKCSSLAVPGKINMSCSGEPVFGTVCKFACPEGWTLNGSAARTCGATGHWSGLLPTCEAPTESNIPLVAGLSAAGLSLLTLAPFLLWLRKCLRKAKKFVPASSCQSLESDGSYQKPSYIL

CCN=C1C=CC(=C(c2ccc(N(CC)CC)cc2)c2ccc(N(CC)CC)cc2)c2ccccc21
active: [1] 2.69 µM and 2.13 µM | [2] 1.87 µM and 1.66 µM | [3] 3.2 µM and 2.66 µM | [4] 1.61 µM and 1.54 µM | [5] 2.62 µM and 1.92 µM | [6] 244 nM and 1.3 µM | [7] 974 nM and 574 nM | [8] 2.39 µM and 2.33 µM | [9] 2.54 µM and 1.43 µM

C=C(C)C(=O)OCC(F)(F)C(F)(F)C(F)(F)C(F)F
not listed: [10]
inactive: all other assays above

CCN(CC)c1ccc(C=O)c(O)c1
not listed: [10]
inactive: all other assays above

OCCCCC(F)(F)C(F)(F)C(F)(F)C(F)(F)F
not listed: [10]
inactive: all other assays above

O=C1c2c(O)ccc(Nc3ccc(CCO)cc3)c2C(=O)c2c([N+](=O)[O-])ccc(O)c21
active: [2] 540 nM | [4] 20 µM | [6] 8.34 µM | [7] 20 µM | [8] 3.97 µM
inactive: [1] | [3] | [5] | [9]

O=S(=O)(O)CCC(F)(F)C(F)(F)C(F)(F)C(F)(F)F
not listed: [10]
inactive: all other assays above

O=C(Cl)C(F)(F)C(F)(F)C(F)(F)C(F)(F)C(F)(F)C(F)(F)C(F)(F)F
not listed: [10]
inactive: all other assays above

Cc1cnccn1
not listed: [10]
inactive: all other assays above

O=C=Nc1cccc2c(N=C=O)cccc12
inactive: all assays above

Nc1cc([N+](=O)[O-])cc(Cl)c1O
not listed: [10]
inactive: all other assays above

NC(O)(C(F)(F)F)C(F)(F)F
not listed: [10]
inactive: all other assays above

O=S(=O)(Cl)C(F)(F)C(F)(F)C(F)(F)C(F)(F)C(F)(F)C(F)(F)C(F)(F)C(F)(F)F
active: [4] 30 µM and 51.1 µM
not listed: [10]
inactive: all other assays above

Brc1nc2ccccc2s1
not listed: [9] | [10]
inactive: all other assays above

COC(F)(C(F)F)C(F)(F)F (stereo not drawn)
not listed: [10]
inactive: all other assays above

Cc1cc(O)c(C(C)(C)C)cc1C(C)(C)C
active: [1] 4.04 µM | [2] 2050 nM | [3] 3.37 µM | [4] 5.96 µM | [5] 3.78 µM | [6] 5.28 µM | [7] 6.95 µM | [8] 7.74 µM | [9] 5.31 µM

FC(F)(F)C(F)(F)C(F)(F)C(F)(F)C(F)(F)C(F)(F)CC[Si](Cl)(Cl)Cl
not listed: [10]
inactive: all other assays above

O=C(F)C1(F)C(F)(F)C(F)(F)C(F)(F)C(F)(F)C1(F)F
inactive: all assays above

C[C@]12CC[C@H]3C(=CCc4cc(O)ccc43)[C@@H]1CCC2=O
not listed: [10]
inactive: all other assays above
